Assay results: the supplement of paper PMC12645437, “Orthogonal IMiD-Degron Pairs Induce Selective Protein Degradation in Cells” (ACS Chemical Biology, 2025)
In all, about 8,300 sequences were measured (“log2 fold change of degron read counts, EGFP-low vs EGFP+ sorted cells (limma voom), compound-induced degradation”: median about -1.1, highest 2% from about 3.2 on). The entries come from a sample that favours the highest values as a whole.

T1: CRBN, Q96SW2
T1 chain: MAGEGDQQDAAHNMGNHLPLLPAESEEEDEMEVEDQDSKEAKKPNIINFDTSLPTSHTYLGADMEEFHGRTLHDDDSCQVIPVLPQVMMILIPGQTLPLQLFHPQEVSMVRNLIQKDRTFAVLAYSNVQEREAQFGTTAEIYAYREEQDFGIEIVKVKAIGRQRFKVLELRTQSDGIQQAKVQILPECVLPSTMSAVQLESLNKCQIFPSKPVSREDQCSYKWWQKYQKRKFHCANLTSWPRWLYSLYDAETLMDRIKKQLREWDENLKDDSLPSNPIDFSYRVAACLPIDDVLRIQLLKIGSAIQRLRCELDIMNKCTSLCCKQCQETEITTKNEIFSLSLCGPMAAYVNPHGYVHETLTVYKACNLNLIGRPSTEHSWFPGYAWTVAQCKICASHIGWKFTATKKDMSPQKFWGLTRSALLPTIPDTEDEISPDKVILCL


Molecular target: T1, CRBN, Q96SW2
Test: log2 fold change of degron read counts, EGFP-low vs EGFP+ sorted cells (limma voom), compound-induced degradation; higher = more compound-induced degradation of the degron-EGFP fusion; degrons are variants of IKZF1/3 zinc finger 2; compound dose not given here
Details: Jurkat, 18 h
[1] = compound: compound 19 (5-tert-butyl-thalidomide)
[2] = compound: compound 22 (5-morpholino-thalidomide)
[3] = compound: compound 33 (diphenyl IMiD analogue)
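Further: pooled lentiviral library of zinc finger degron-EGFP fusions in mCherry-positive Jurkat cells, FACS-sorted after compound exposure, with degron abundance counted by next-generation sequencing.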

Sequence	log2 fold change of degron read counts [1]	log2 fold change of degron read counts [2]	log2 fold change of degron read counts [3]	log2 fold change of degron read counts (compound: thalidomide)
FSCDICGAQFTQKGNLLRHIKL [46F_47S_49D_50I_52G_53A_54Q_55F_67L_, Q9UKT9]	1.74	1.52	0.198	0.0774
LTCPICGFNCTQKGNLLRHIKL [46L_47T_49P_50I_52G_53F_54N_55C_67L_, Q9UKT9]	-0.006	2.04	2.24	2.86
FSCEICGHYFTQKGNLLRHIKL [46F_47S_49E_50I_52G_53H_54Y_55F_67L_, Q9UKT9]	-2.13	-2.82	-2.44	-2.99
FLCEICGHLFTQKGNLLRHIKL [46F_47L_49E_50I_52G_53H_54L_55F_67L_, Q9UKT9]	-3.49	-2.55	-2.84	-2.4
FMCEICGRDFTQKGNLLRHIKL [46F_47M_49E_50I_52G_53R_54D_55F_67L_, Q9UKT9]	-4.1	-3.78	-2.1	-2.87
FVCDVCGANFTQKGNLLRHIKL [46F_47V_49D_50V_52G_53A_54N_55F_67L_, Q9UKT9]	-1.78	0.744	0.282	0.237
FICPVCGANFTQKGNLLRHIKL [46F_47I_49P_50V_52G_53A_54N_55F_67L_, Q9UKT9]	-1.07	2.83	1.95	2.35
FWCNVCGANFTQKGNLLRHIKL [46F_47W_49N_50V_52G_53A_54N_55F_67L_, Q9UKT9]	1.2	3.53	1.36	-0.0957
FECNVCGANFTQKGNLLRHIKL [46F_47E_49N_50V_52G_53A_54N_55F_67L_, Q9UKT9]	-2.58	-1.81	0.845	0.642
FWCDVCGANFTQKGNLLRHIKL [46F_47W_49D_50V_52G_53A_54N_55F_67L_, Q9UKT9]	1.91	3.89	0.9	-0.759
FRCPVCGANFTQKGNLLRHIKL [46F_47R_49P_50V_52G_53A_54N_55F_67L_, Q9UKT9]	-0.729	-0.0361	1.6	1.18
FECDVCGANFTQKGNLLRHIKL [46F_47E_49D_50V_52G_53A_54N_55F_67L_, Q9UKT9]	-1.89	-2.52	0.03	-0.264
FFCPVCGANFTQKGNLLRHIKL [46F_47F_49P_50V_52G_53A_54N_55F_67L_, Q9UKT9]	2.53	3.51	1.89	1.22
FYCNVCGANFTQKGNLLRHIKL [46F_47Y_49N_50V_52G_53A_54N_55F_67L_, Q9UKT9]	0.97	2.35	0.921	-0.663
FSCEICGHWFTQKGNLLRHIKL [46F_47S_49E_50I_52G_53H_54W_55F_67L_, Q9UKT9]	-2.92	-3.14	-2.71	-2.77
FRCNICGAMFTQKGNLLRHIKL [46F_47R_49N_50I_52G_53A_54M_55F_67L_, Q9UKT9]	-1.41	-1.24	-0.539	-0.171

Sequence	log2 fold change of degron read counts [1]	log2 fold change of degron read counts [2]	log2 fold change of degron read counts [3]	log2 fold change of degron read counts (compound: thalidomide)
FKCPICGHGFTQKGNLLRHIKL [46F_47K_49P_50I_52G_53H_54G_55F_67L_, Q9UKT9]	-2.34	-2.29	-2.14	-1.69
FYCPVCGAKFTQKGNLLRHIKL [46F_47Y_49P_50V_52G_53A_54K_55F_67L_, Q9UKT9]	2.58	2.82	1.14	0.354
FSCEVCGAHFTQKGNLLRHIKL [46F_47S_49E_50V_52G_53A_54H_55F_67L_, Q9UKT9]	2.19	0.401	0.505	0.0402
FACEICGAMFTQKGNLLRHIKL [46F_47A_49E_50I_52G_53A_54M_55F_67L_, Q9UKT9]	3.3	1.74	0.378	-0.0211
FFCEICGAMFTQKGNLLRHIKL [46F_47F_49E_50I_52G_53A_54M_55F_67L_, Q9UKT9]	3.34	3.12	1.91	0.537
FGCEICGAMFTQKGNLLRHIKL [46F_47G_49E_50I_52G_53A_54M_55F_67L_, Q9UKT9]	3	2.34	1.39	0.523
FLCEICGAMFTQKGNLLRHIKL [46F_47L_49E_50I_52G_53A_54M_55F_67L_, Q9UKT9]	-0.288	-1.63	0.563	0.887
FHCEICGAMFTQKGNLLRHIKL [46F_47H_49E_50I_52G_53A_54M_55F_67L_, Q9UKT9]	2.38	1.87	1.06	-0.251
FECEICGAMFTQKGNLLRHIKL [46F_47E_49E_50I_52G_53A_54M_55F_67L_, Q9UKT9]	-0.963	-1.94	0.392	1.16
FDCEICGAMFTQKGNLLRHIKL [46F_47D_49E_50I_52G_53A_54M_55F_67L_, Q9UKT9]	0.132	-1.04	-0.408	0.217
FQCEICGAMFTQKGNLLRHIKL [46F_47Q_49E_50I_52G_53A_54M_55F_67L_, Q9UKT9]	-0.0508	2.24	2.45	3.57
FNCEICGAMFTQKGNLLRHIKL [46F_47N_49E_50I_52G_53A_54M_55F_67L_, Q9UKT9]	1.65	-0.456	-0.467	-0.552
FWCEICGAMFTQKGNLLRHIKL [46F_47W_49E_50I_52G_53A_54M_55F_67L_, Q9UKT9]	3.33	3.63	2.34	0.517
FMCEICGAMFTQKGNLLRHIKL [46F_47M_49E_50I_52G_53A_54M_55F_67L_, Q9UKT9]	-0.964	-0.957	1.9	0.514
FCCEICGAMFTQKGNLLRHIKL [46F_47C_49E_50I_52G_53A_54M_55F_67L_, Q9UKT9]	2.28	1.35	2.11	1.39
